Records with an inconclusive call do not appear. Calls of active or inactive are those of the source. Calls follow the shape of the dose curve; as a rule, active = well fitted cell-killing curve with a large enough effect; inconclusive = small, poorly fitted or top-dose-only effect, or effect the other way; inactive = no such curve, though single readings can be large or run the other way.
Experiment: Viability qHTS for spleen associated tyrosine kinase inhibitor (SYKi) drug resistant MV4-11 cells (AID 1963824); also: nearly all actives have a fitted effect of over 35% in size
In short: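 SYK-inhibitor-resistant MV4-11 AML cells were seeded at 500 per well onto compound and cultured 72 hours (37 °C, 5% CO2). CellTiter-Glo was then added, and after 10 min at room temperature, luminescence gave viability.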
Potency is read from the fitted curve at half-maximal effect.

In the case of `O=C(O)/C=C/c1cc2c(cc1O[C@@H]1O[C@H](CO)[C@@H](O)[C@H](O)[C@H]1O)OCO2`, the Potency is reported as “inactive”.
In the case of `CC1CC(C(O)C(C)(C)O)OC2CC3(C)C4(C)CCC5C(C)(C)C(=O)CCC5(C)C4CCC3(O)C12O` (configuration not stated), the Potency is reported as 11.2 µM (active).
For `COc1cc2c(cc1OC)[C@@H]1[C@H](O)[C@@H](OC)C=C3CCN(C2)[C@H]31`, the Potency was 1.8 µM (active).
In the case of `CCCCNc1ccc(-c2ccc(CN3CCOCC3)cn2)c(NC2CCC(O)CC2)c1` (configuration not stated), the Potency is reported as 0.0502 µM (active).
In the case of `CO[C@@H]1[C@@H](O[C@H]2O[C@@H](C)[C@H](O[C@@H]3C[C@](C)(O)[C@H](O)[C@@H](C)O3)[C@@H](N(C)C)[C@@H]2O)[C@@H](CC=O)C[C@@H](C)[C@@H](O[C@H]2CC[C@H](N(C)C)[C@H](C)O2)/C=C/C=C/C[C@@H](C)OC(=O)C[C@H]1O`, the Potency is reported as 10.3 µM (active).
For `C[C@@H]1O[C@@H](O[C@H]2[C@@H]3C=CO[C@@H](O[C@@H]4O[C@H](CO)[C@@H](O)[C@H](O)[C@H]4O)[C@@H]3[C@@]3(CO)O[C@@H]23)[C@H](O)[C@H](OC(=O)/C=C/c2ccccc2)[C@H]1O`, the Potency was 6.11 µM (active).
For `Clc1ccc2ncc(-c3cccc(NC4CCNC4)n3)n2c1` (configuration not stated), the Potency was 0.0103 µM (active).
For `CC[C@H](C)[C@@H]1NC(=O)[C@H](Cc2ccc(OC)cc2)NC(=O)CCCSC[C@@H](C(=O)N2CCC[C@H]2C(=O)N[C@@H](CC(C)C)C(=O)NCC(N)=O)NC(=O)[C@H](CC(N)=O)NC(=O)[C@H](CCC(N)=O)NC1=O`, the Potency was “inactive”.
For `NC(=O)N1CCC(CC(=O)N2CCC(C3c4ncc(Br)cc4CCc4cc(Cl)cc(Br)c43)CC2)CC1` (configuration not stated), the Potency was 2.06 µM (active).
With `Cc1nc(Nc2cnn(C3CCNCC3)c2)nc2c1N(C)C(=O)c1cc3ccccc3cc1N2C` the Potency was 6.51 µM (active).
In the case of `CC(=O)OC[C@@]12C(=O)C[C@@H](C)[C@]3(C[C@@H](c4ccoc4)OC3=O)[C@H]1CC[C@H](OC(C)=O)[C@]21CO1`, the Potency is reported as “inactive”.
In the case of `COC1=Cc2c(nc3n(c2=O)C(C)C(=O)NC3(O)C(C)C)OC=C1` (configuration not stated), the Potency is reported as “inactive”.
With `O=C(O)/C=C/c1ccc(-c2ccc(O)c(C34CC5CC(CC(C5)C3)C4)c2)cc1` the Potency was 0.103 µM (active).
For `CN(C)c1nc(NC2CCC(NCCc3ccc(Br)cc3OC(F)(F)F)CC2)nc2ccccc12` (configuration not stated), the Potency was 0.651 µM (active).
For `NC[C@H]1O[C@H](O[C@H]2[C@H](O)[C@@H](O[C@H]3O[C@H](CO)[C@@H](O)[C@H](N)[C@H]3O)[C@H](N)C[C@@H]2N)[C@H](N)C[C@@H]1O`, the Potency was 18.6 µM (active).
For `CCS(=O)(=O)N(Cc1cccnc1)c1cccc(-c2ccc(C#N)cc2)c1`, the Potency was 20.6 µM (active).
In the case of `CC(Oc1cc(-n2cnc3ccc(CN4CCN(C)CC4)cc32)sc1C(N)=O)c1ccccc1C(F)(F)F` (configuration not stated), the Potency is reported as 0.461 µM (active).
In the case of `COC(=O)[C@@H](NC(=O)[C@H](CC(C)C)NC(=O)N(Cc1ccccc1)C[C@@H](O)[C@H](Cc1ccccc1)NC(=O)OC(C)(C)C)C(C)C`, the Potency is reported as 3.35 µM (active).
In the case of `N#Cc1ccc(-c2cnc3[nH]cc(NC(=O)c4cccnc4)c3c2)cc1`, the Potency is reported as 0.92 µM (active).
For `C=C1CCN([C@H](C)[C@](O)(Cn2cncn2)c2ccc(F)cc2F)CC1`, the Potency was 14.6 µM (active).
In the case of `O=C1NC(Cc2c[nH]c3ccccc23)C(=O)NC1Cc1c[nH]c2ccccc12` (configuration not stated), the Potency is reported as “inactive”.
In the case of `Cc1ccn(-c2cc(Cl)ccc2[C@@H](Oc2cc(-c3ccc(C[C@H](N)C(=O)O)cc3)nc(N)n2)C(F)(F)F)n1`, the Potency is reported as 20.6 µM (active).
For `C=C(CCO)C(=O)OCC1OCC(OC(=O)C(=C)CCO[C@@H]2O[C@H](COC(=O)C(=C)CCO[C@@H]3O[C@H](CO)[C@@H](O)[C@H](O)[C@H]3O)[C@@H](O)[C@H](O)[C@H]2O)C(O)C1O` (some centres not stated), the Potency was “inactive”.
With `CC1(C)CC[C@]2(C(=O)O)CC[C@]3(C)C(=CCC4[C@@]5(C)C(=O)C[C@H](O)[C@@](C)(CO)C5CC[C@]43C)[C@@H]2C1` (some centres not stated) the Potency was “inactive”.
For `CNC(=O)c1ccccc1Nc1cc(Nc2ccc(N3CCOCC3)cc2OC)ncc1C(F)(F)F`, the Potency was 0.326 µM (active).
With `CC1(C)CC[C@]2(C(=O)O[C@@H]3O[C@H](CO)[C@@H](O)[C@H](O)[C@H]3O)CC[C@]3(C)C(=CCC4[C@@]5(C)C[C@@H](O)[C@H](O)C(CO)(CO)C5CC[C@]43C)C2[C@@H]1O` (some centres not stated) the Potency was “inactive”.
With `N#Cc1ccc2[nH]cc(CCCCN3CCN(c4ccc5oc(C(N)=O)cc5c4)CC3)c2c1` the Potency was 18.4 µM (active).

From PubChem BioAssay (NCATS)
